From PubChem
Only some compounds are listed: those with a hit (about 2.4% of all), similar ones and a draw of the others.
NTMT1 inh: NTMT1 methyltransferase inhibition | AID 1645870 | NTMT1 MTase-Glo SAH luminescence, purified enzyme | hit rate 2.5% among 59,000 | Potency, µM (top dose mostly 114 µM), without a hit: top-dose activity change, negative = inhibition, actives largely listed as inhibitors;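 also: plate controls were DMSO vehicle for no effect and no enzyme for full effect; nearly all actives have a fitted effect of over 65% in size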
Target sequence (Q9BV86 whole entry, looked up): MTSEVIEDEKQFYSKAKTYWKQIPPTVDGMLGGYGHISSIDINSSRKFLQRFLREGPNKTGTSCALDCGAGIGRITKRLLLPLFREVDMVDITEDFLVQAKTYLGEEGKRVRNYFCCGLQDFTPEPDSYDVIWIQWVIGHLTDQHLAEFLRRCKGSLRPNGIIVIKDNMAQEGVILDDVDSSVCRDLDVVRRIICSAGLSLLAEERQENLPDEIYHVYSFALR
HTT prom inh: inhibitors of huntingtin promoter activity | HEK293 HTT promoter firefly luciferase reporter, 24 h | Potency, µM (highest dose often 57.5 µM), inactives show top-dose activity change, negative = inhibition, actives largely listed as inhibitors | hit rate 0.93% among 48,000; also: nearly all actives have a fitted effect of over 50% in size
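Firefly luciferase signal from promoter-reporter HEK293 cells was scaled between vehicle (0%) and zero RLU (-100%). Compounds were tested at final concentrations of up to 57.5 uM over 24 h at 37 degrees C. PTC124 at 50 uM final served as control inhibitor.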
HTT-AS act: HTT-AS promoter activation | HEK293 HTT-AS promoter firefly luciferase reporter, 24 h; response scale: percent change from vehicle, -100% = no light | Potency, µM (series often up to 57.5 µM), without a hit: top-dose activity change, positive = activation, most hits filed as activators | hit rate 0.24% among 48,000; also: nearly all actives have a fitted effect of over 55% in size
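Luminescence was read after Dual-Glo reagent and a 10 min room-temperature incubation. Values were normalized to vehicle (0% activity) and zero RLU (-100% activity). Reporter HEK293 cells had been exposed to compounds (up to 57.5 uM final) for 24 h.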
An asterisk follows results filed as active; ! = not confirmed by another sample; [ ] = another dose, or the depositor's remark. Calls follow the shape of the dose curve; as a rule, active = well fitted curve in the direction sought with a large enough effect; inconclusive = small, poorly fitted or top-dose-only effect, or another doubt; inactive = no such curve, though single readings can be large; an effect the other way counts as inactive or inconclusive. Potency is read from the fitted curve at half-maximal effect.

Results for COc1ccc(C2CC(=O)c3c([nH]c(C(=O)OC4CCCCCC4)c3C)C2)cc1OC (stereo not given) ?
NTMT1 inh: 89.1µM*; HTT prom inh: inconclusive; HTT-AS act: -31.1%

How did CN(C)CCCNc1cc(N2CCN(C3CCCCC3)CC2)c2noc3c2c1C(=O)c1ccccc1-3 do in these assays?
NTMT1 inh: 11.2µM*; HTT prom inh: -3.3%; HTT-AS act: -18.1%

How did O=C(O)c1ccc(O)c2ncc(-c3cccc(N4CCOCC4)c3)cc12 do in these assays?
NTMT1 inh: 20.7%

Results for COC(=O)c1ccc(NC(=O)CC2Nc3cc(C)c(C)cc3NC2=O)cc1 (stereo not given) ?
NTMT1 inh: 29.2%; HTT prom inh: 25.1µM*; HTT-AS act: -75.7%

Results for O=C(O)c1cc(I)ccc1NC(=O)[C@H](Cc1ccccc1)NCc1ccccc1 ?
NTMT1 inh: 7.6%[57.5 µM]

Results for CC(C)NC(=O)C1CCC(n2c(NC(=O)c3ccc(F)cc3)nc3ccc(CN4CCC(C(C)(C)O)CC4)cc32)CC1 (stereo not given) ?
NTMT1 inh: 15.5%[57.5 µM]

Results for CCN(c1ccccc1)c1nnc(NC(=O)Nc2cccc(C(F)(F)F)c2)s1 ?
NTMT1 inh: 8.0%; HTT prom inh: inconclusive; HTT-AS act: -13.6%

Results for c1ccc(CN(CC2=NCCN2)c2ccccc2)cc1 ?
NTMT1 inh: 4.7%[57.5 µM]; HTT prom inh: 4.0%; HTT-AS act: -10.5%

Results for COc1ccccc1NC(=O)CSc1nnc(-c2ccccc2C)o1 ?
NTMT1 inh: -1.5%; HTT prom inh: 60.3%; HTT-AS act: inconclusive

What do the screens show for `Cc1ccc(OCCn2c(CCNC(=O)c3cccc(NC(=O)OC(C)(C)C)c3)nc3ccccc32)cc1`?
NTMT1 inh: 7.9%[57.5 µM]

What do the screens show for `CN(C)c1ccc(C2N=C(Nc3nc4ccccc4o3)NC3=C2C(=O)CCC3)cc1` (stereo not given)?
NTMT1 inh: 3.3%[57.5 µM]

What do the screens show for `CCc1oc2ccccc2c1C(=O)c1cc(Br)c(O)c(Br)c1`?
NTMT1 inh: 79.4µM*; HTT prom inh: inconclusive; HTT-AS act: -43.3%

Results for CCOc1ccc(NC(=O)CSc2nc(-c3ccc(OC)cc3)nc3c2Cc2c(CO)cnc(C)c2O3)cc1 ?
NTMT1 inh: 11.1%; HTT prom inh: -13.1%; HTT-AS act: -5.9%

Results for O=S(=O)(c1ccccc1)N1CCC(c2ccncc2)CC1 ?
NTMT1 inh: inconclusive; HTT prom inh: inconclusive; HTT-AS act: -42.7%

How did COc1cc(-c2nc3nc[nH]n3c2Nc2ccc(C(C)C)cc2)ccc1O do in these assays?
NTMT1 inh: 44.7µM*; HTT prom inh: -20.2%; HTT-AS act: -22.2%

What do the screens show for `CN(C)CCOc1ccc(-c2nc(-c3ccc4c(c3)CC/C4=N/O)c(-c3ccncc3)[nH]2)cc1`?
NTMT1 inh: 25.1µM*

How did Cc1cc(C)nc(NCc2ccc(O)c3ncccc23)c1 do in these assays?
NTMT1 inh: -4.0%

How did Cc1ccc(Nc2nnc(Cc3ccncc3)c3ccccc23)cc1Br do in these assays?
NTMT1 inh: 1.4%

What do the screens show for `O=C(Nc1ncc(Cc2ccc(C(F)(F)F)cc2)s1)c1cccc(-c2ccccc2)c1`?
NTMT1 inh: 7.4%[57.5 µM]

What do the screens show for `COc1ccc(CNC(=O)C(=O)NCC(c2cccnc2)N2CCN(c3ccccc3F)CC2)cc1` (stereo not given)?
NTMT1 inh: 6.1%; HTT prom inh: 12.6µM*; HTT-AS act: -47.9%

What do the screens show for `CCOc1ccc(CCNC(=O)CCCn2c(=O)c3cccn3c3ccccc32)cc1`?
NTMT1 inh: inconclusive; HTT prom inh: -19.9%; HTT-AS act: -19.7%

What do the screens show for `CC(C)(C)c1ccc(C(=O)Nc2ccc(-c3nc4ccccc4[nH]3)cc2)cc1`?
NTMT1 inh: 4.8%

How did Cc1ccc(S(=O)(=O)c2nnn3c2nc(NCc2ccc(F)cc2)c2sccc23)cc1 do in these assays?
NTMT1 inh: 89.1µM*; HTT prom inh: 1.5%; HTT-AS act: -11.0%

Results for O=C(Nc1ccc(Br)cc1F)N1CC=C(c2c[nH]c3ccccc23)CC1 ?
NTMT1 inh: inconclusive; HTT prom inh: inconclusive; HTT-AS act: -23.2%

What do the screens show for `CCOC(=O)c1c(C)oc2ccc(N(C(C)=O)S(=O)(=O)c3c(C)cc(C)cc3C)cc12`?
NTMT1 inh: 4.1%; HTT prom inh: -23.5%; HTT-AS act: -14.9%

What do the screens show for `CCOc1cc(C(Nc2cc(C)ccn2)c2ccc3cccnc3c2O)ccc1OC` (stereo not given)?
NTMT1 inh: 3.6%; HTT prom inh: 35.5µM*; HTT-AS act: -39.1%

Results for CCOC(=O)c1c(NC(=O)/C(C#N)=C/c2ccc(OC)cc2)sc2c1CCC2 ?
NTMT1 inh: 10.7%; HTT prom inh: -3.4%; HTT-AS act: -5.5%

How did CCc1ccc(CNC(=O)C2CCN(C(=O)c3ccc(-n4c(C)cc5ccccc54)s3)CC2)cc1 do in these assays?
NTMT1 inh: 11.1%; HTT prom inh: inconclusive; HTT-AS act: -80.4%

Results for CC1Cc2cc(S(=O)(=O)NCc3ccccc3Cl)ccc2N1C(=O)C1CCC1 (stereo not given) ?
NTMT1 inh: 11.5%; HTT prom inh: 28.2µM*; HTT-AS act: -80.1%

Results for COc1ccc(-c2nc3c(c(SCC(=O)Nc4cccc(O)c4)n2)Cc2c(CO)cnc(C)c2O3)cc1 ?
NTMT1 inh: 44.7µM*; HTT prom inh: -5.7%; HTT-AS act: -8.4%

How did CCOc1ccc(C(=O)Oc2ccc(-c3nc4ccccc4[nH]3)cc2)cc1Cl do in these assays?
NTMT1 inh: 5.4%

Results for O=C(O)c1ccc2c(c1)N(Cc1ccc(F)cc1Cl)C(=O)c1ccccc1S2 ?
NTMT1 inh: 3.8%; HTT prom inh: -17.4%; HTT-AS act: -8.7%

Results for Cc1ccc(NC(=O)c2cc(S(=O)(=O)NCCC3=CCCCC3)ccc2F)cc1F ?
NTMT1 inh: 3.6%; HTT prom inh: 11.2µM*; HTT-AS act: -89.8%

What do the screens show for `COc1ccc(C(=O)Nc2cc(-c3nc4ccccc4s3)ccc2OC)cc1`?
NTMT1 inh: 6.3%; HTT prom inh: 7.3%; HTT-AS act: -3.2%

How did CCOC(=O)N1CCc2c(sc(NCc3cccs3)c2C(=O)Nc2ccc(OC)cc2OC)C1 do in these assays?
NTMT1 inh: 11.0%; HTT prom inh: 7.94µM*; HTT-AS act: -90.6%

What do the screens show for `Cc1cc(N[S+](=O)([O-])c2ccc(NC(=O)Cc3cccc(Cl)c3Cl)cc2)no1`?
NTMT1 inh: 2.6%

Results for CCc1ccccc1NC(=O)Nc1nnc(N2CCCC2)s1 ?
NTMT1 inh: 10.8%; HTT prom inh: -13.4%; HTT-AS act: 9.0%

Results for CCC(=O)NC(c1ccco1)c1cc([N+](=O)[O-])c2cccnc2c1O (stereo not given) ?
NTMT1 inh: 19.7%

Results for Cn1cc(C2=C(c3c4n(c5ccccc35)CCC(CN)C4)C(=O)NC2=O)c2ccccc21 (stereo not given) ?
NTMT1 inh: 39.8µM*!; HTT prom inh: inconclusive; HTT-AS act: 24.1%
